Results: PubChem BioAssay (NCATS)
Inconclusive results are not listed. The source made the active and inactive calls. Calls come from the whole dose curve; as a rule, active = well fitted inhibition curve with a large enough effect; inconclusive = small, poorly fitted or top-dose-only effect; inactive = flat fitted curve, though single readings scatter. Where a SMILES comes first, the peptide text is derived from it. [ ]: non-standard residue; d: D form. ξ: configuration not given here. ξTyr(βOH) = NC(C(=O)O)C(O)c1ccc(O)cc1

Columns and labels:
[1] = target: Glutathione peroxidase 1 (Homo sapiens) (UniProt P07203); experiment: Primary qHTS Assay for Inhibitors of Recombinant Selenoprotein Glutathione Peroxidase 1 (GPX1) (AID 1845191); note: nearly all actives have a fitted effect of over 65% in size
Sequence of Glutathione peroxidase 1 (Homo sapiens) (P07203 whole entry, looked up): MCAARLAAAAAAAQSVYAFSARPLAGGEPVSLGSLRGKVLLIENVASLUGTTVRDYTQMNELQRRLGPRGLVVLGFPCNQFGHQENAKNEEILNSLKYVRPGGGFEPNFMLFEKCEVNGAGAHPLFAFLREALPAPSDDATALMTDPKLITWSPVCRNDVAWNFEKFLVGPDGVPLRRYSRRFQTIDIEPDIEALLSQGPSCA
How it was run: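 GR-coupled assay: compounds preincubated 30 min at room temperature with GPX1, then reaction started with CHP; final 10 nM GPX1, 1 mM GSH, 0.5 mM CHP, 0.5 mM NADPH, 100 nM GR, 0.01% BSA, pH 7.5 Tris buffer. NADPH fluorescence (340/450 nm) read at 0 and 15 min.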

[2] = target: Phospholipid hydroperoxide glutathione peroxidase GPX4 (Homo sapiens) (UniProt P36969); experiment: Primary qHTS Assay for Inhibitors of Recombinant Selenoprotein Glutathione Peroxidase 4 (GPX4) (AID 1845192); note: nearly all actives have a fitted effect of over 65% in size; for activity change, negative = inhibition: series mostly up to about 50 µM; % is set by controls: 0 for no effect and ±100 for the full control effect
Sequence of Phospholipid hydroperoxide glutathione peroxidase GPX4 (Homo sapiens) (P36969 whole entry, looked up): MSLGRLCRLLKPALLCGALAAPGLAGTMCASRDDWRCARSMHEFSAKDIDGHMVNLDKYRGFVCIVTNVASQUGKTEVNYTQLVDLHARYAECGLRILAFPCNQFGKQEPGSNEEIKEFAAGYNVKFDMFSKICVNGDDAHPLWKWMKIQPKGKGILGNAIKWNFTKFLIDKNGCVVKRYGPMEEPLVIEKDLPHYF
How it was run: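 GR-coupled assay: recombinant GPX4 preincubated 30 min with compound at room temperature; final 200 nM GPX4, 1 mM GSH, 0.5 mM cumene hydroperoxide, 0.5 mM NADPH, 100 nM GR, 0.01% BSA, pH 7.5 Tris. NADPH fluorescence (340/450 nm) read at 0 and 15 min.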

[3] = target: Luciferin 4-monooxygenase (Photinus pyralis) (UniProt P08659); experiment: Primary firefly luciferase (FLuc) qHTS assay for identification of artifact compounds. (AID 1845220); note: nearly all actives have a fitted effect of over 60% in size;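 for activity change, negative = inhibition: series mostly up to about 54 µM; plate controls were DMSO vehicle for no effect and no enzyme for full effect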
How it was run: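 Enzymatic FLuc inhibition assay: compounds pre-exposed to luciferin/ATP (10 uM each) for 15 min, then purified P. pyralis enzyme at 10 nM added. Read-out: luminescence at 5 min.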

OC[C@H]1O[C@@H](OCCc2ccccc2)[C@H](O[C@@H]2OC[C@@H](O)[C@H](O)[C@H]2O)[C@@H](O)[C@@H]1O
inactive: Potency [1] | Potency [2] | Potency [3]

COC(=O)[C@H](O)[C@H]1C(C)(C)[C@H](OC(C)=O)[C@@]2(O)C(=O)[C@]1(C)C1CC[C@]3(C)C(CC(=O)O[C@H]3c3ccoc3)[C@]13O[C@@H]32 (stereo not given in full)
inactive: Potency [1] | Potency [2] | Potency [3]

COc1cc([C@H]2OC[C@](O)(Cc3ccc(O[C@@H]4O[C@H](CO)[C@@H](O)[C@H](O)[C@H]4O)c(OC)c3)[C@@H]2CO)ccc1O
inactive: Potency [1] | Potency [2] | Potency [3]

Nc1ccc(-n2nc(C(F)(F)F)cc2C(F)(F)F)cc1
inactive: Potency [1] | Potency [2] | Potency [3]

Cc1cc(CNC(=O)c2cc(C(=O)NCc3ccc(F)c(C)c3)ncn2)ccc1F
inactive: Potency [1] | Potency [2] | Potency [3]

O=C(O)Cc1cn([C@@H]2O[C@H](CO)[C@@H](O)[C@H](O)[C@H]2O[C@@H]2O[C@H](CO)[C@@H](O)[C@H](O)[C@H]2O)c2ccccc12
inactive: Potency [1] | Potency [2] | Potency [3]

CC(C)C1NC(=O)CNC(=O)C2CCCN2C(=O)C(Cc2c[nH]c3ccccc23)NC(=O)CNC(=O)C(C(O)c2ccc(O)cc2)NC(=O)CNC1=O (stereo not given) (cyclo(G[ξTyr(βOH)]GWPGV); configuration not given here)
inactive: Potency [1] | Potency [2] | Potency [3]

COc1ccccc1Oc1c(NS(=O)(=O)c2ccc(C)cn2)nc(-c2ccncc2)nc1OC
inactive: Potency [1] | Potency [2] | Potency [3]

C[C@@H]1CC[C@]2(C(=O)O[C@@H]3O[C@H](CO[C@@H]4O[C@H](CO)[C@@H](O)[C@H](O)[C@H]4O)[C@@H](O)[C@H](O)[C@H]3O)CC[C@]3(C)C(=CCC4[C@@]5(C)CC[C@H](O)[C@](C)(C(=O)O)C5CC[C@]43C)[C@@H]2[C@]1(C)O (stereo not given in full)
inactive: Potency [1] | Potency [2] | activity change, negative = inhibition [3] -0.663% [at 11.6 µM]

N#Cc1cc(-c2n[nH]c(-c3ccncc3)n2)ccn1
inactive: Potency [1] | Potency [2] | Potency [3]

C=C[C@H]1[C@H](O[C@@H]2O[C@H](CO)[C@@H](O)[C@H](O)[C@H]2O)OC=C(C(=O)OC)[C@H]1CCO
inactive: Potency [1] | Potency [2] | Potency [3]

COc1cc(C(=O)OC[C@H]2O[C@@H](OC(C)(C)C(=O)O)[C@H](O)[C@@H](O)[C@@H]2O)cc(OC)c1O
inactive: Potency [1] | Potency [2] | Potency [3]

COc1cc(/C=C/C(=O)O[C@@H]2O[C@H](CO)[C@@H](O)[C@H](O)[C@H]2O)ccc1O
inactive: Potency [1] | Potency [2] | Potency [3]

CC1(C)C2CCC1(C)C(OC(=O)C(O)(CC(=O)O)CC(=O)O)C2 (stereo not given)
inactive: Potency [1] | Potency [2] | Potency [3]

O=C(OC1C=C(CO)C2C(OC3OC(CO)C(O)C(O)C3O)OC=CC12O)c1ccc(O)cc1 (stereo not given)
inactive: Potency [1] | Potency [2] | Potency [3]

CC(=O)OC(C)C(C)(O)C(=O)O[C@@H]1CC[C@]2(C)CC(=O)C(=C(C)C)C[C@H]2[C@]1(C)OC(C)=O (stereo not given in full)
inactive: Potency [1] | Potency [2] | Potency [3]

NC(N)=NCCC[C@H](NC(=O)c1sccc1NS(=O)(=O)c1cccc2nsnc12)C(=O)O
inactive: Potency [1] | Potency [2] | Potency [3]

COC(=O)C1=COC(OC2OC(CO)C(O)C(O)C2O)C2C(COC(=O)/C=C/c3ccc(O)c(O)c3)C(O)C(O)C12 (stereo not given)
inactive: Potency [1] | Potency [2] | Potency [3]

O=C(OC(C(F)(F)F)C(F)(F)F)N1CCN(Cc2cccc(Oc3ccccc3)c2)CC1
inactive: Potency [1] | Potency [2] | Potency [3]

O=C(O)CC1CCC(c2ccc(-c3ccc(Nc4ccc(C(F)(F)F)nc4)cn3)cc2)CC1 (stereo not given)
inactive: Potency [1] | Potency [2] | Potency [3]

CC(C)C1NC(=O)C(CC2(O)c3ccccc3N3C(=O)C(Cc4ccccc4)NC32)NC1=O (stereo not given)
inactive: Potency [1] | Potency [2] | Potency [3]

COC(=O)[C@]1(Cc2ccc(O)c(CC=C(C)C)c2)OC(=O)C(O)=C1c1ccc(O)cc1
inactive: Potency [1] | Potency [2] | Potency [3]

CC(NC(=O)c1ccccc1N)C(=O)O (stereo not given)
inactive: Potency [1] | Potency [2] | Potency [3]

OC[C@@]1(O)CO[C@H](OC[C@H]2O[C@@H](OC(CCCCc3ccc(O)cc3)CCc3ccc(O)cc3)[C@H](O[C@H]3OC[C@](O)(CO)[C@H]3O)[C@@H](O)[C@@H]2O)[C@@H]1O (stereo not given in full)
inactive: Potency [1] | Potency [2] | Potency [3]

CC(=O)O[C@H]1[C@H](O[C@H]2CC[C@]34C[C@]35CC[C@]3(C)[C@@H]([C@@]6(C)CC[C@@H](C(C)(C)O)O6)[C@@H](O)C[C@@]3(C)[C@@H]5C[C@H](O[C@@H]3O[C@H](CO)[C@@H](O)[C@H](O)[C@H]3O)[C@H]4C2(C)C)OC[C@@H](OC(C)=O)[C@@H]1O
inactive: Potency [1] | Potency [2] | Potency [3]

COC(=O)C(CC1(OC(=O)C(C)C)c2ccccc2N2C(=O)C(C)(C)N(O)C21)n1cnc2ccccc2c1=O (stereo not given)
inactive: Potency [1] | Potency [2] | Potency [3]

O=C(Nc1ccc(N2CCC(C(=O)N3CCOCC3)CC2)cc1)c1cnc(Oc2ccccc2)nc1
inactive: Potency [1] | Potency [2] | Potency [3]

O=S(=O)(O)c1ccc(Nc2ncnc3c2ncn3[C@@H]2O[C@H](CO)[C@@H](O)[C@H]2O)cc1
inactive: Potency [1] | Potency [2] | Potency [3]

C[C@@H]1O[C@@H](O[C@H]2[C@H](O)[C@@H](O[C@@H]3O[C@H](CO)[C@H](O)[C@H](O)[C@H]3O)[C@H](O[C@H]3CC[C@@]4(C)C(CC[C@]5(C)C4CC=C4[C@@H]6CC(C)(C)CC[C@]6(C(=O)O[C@@H]6O[C@H](CO)[C@@H](O)[C@H](O)[C@H]6O)CC[C@]45C)C3(C)C)O[C@@H]2C(=O)O)[C@H](O)[C@H](O)[C@H]1O (stereo not given in full)
inactive: Potency [1] | Potency [2] | outcome [3] inactive [at 11.6 µM]

C[C@H]1CC[C@H]2[C@@H](C=C[C@@](C)(O)[C@]2(C)C(=O)CCO)C1
inactive: Potency [1] | Potency [2] | Potency [3]

CC1(C)C2CC[C@@]34CC(CC[C@H]3[C@]2(C)CC[C@@H]1O[C@@H]1O[C@H](CO)[C@@H](O)[C@H](O)[C@H]1O)[C@](C)(O)C4 (stereo not given in full)
inactive: Potency [1] | Potency [2] | Potency [3]

O=C(O)c1ccnc2cc(C(OCC3CCC(F)(F)CC3)c3ccccc3Cl)[nH]c12 (stereo not given)
inactive: Potency [1] | Potency [2] | Potency [3]

CC1(C)COC(=O)[C@@H]1O[C@@H]1O[C@H](CO)[C@@H](O)[C@H](O)[C@H]1O
inactive: Potency [1] | Potency [2] | Potency [3]

COc1cccc(OC)c1-c1cc(C(=O)N[C@@H](CC(C)C)C(=O)O)nn1-c1ccnc2cc(Cl)ccc12
inactive: Potency [1] | Potency [2] | Potency [3]

C[C@@H](CC[C@@H]1[C@@]2(C)CCCC(C)(C)C2CC[C@@]1(C)O)CC(=O)O (stereo not given in full)
inactive: Potency [1] | Potency [2] | Potency [3]
